Results on 20 compounds are retold here after PubChem BioAssay (EPA / NIEHS).

For assay [1], the target named is human Thyroid Receptor alpha (THRa1), THRA (gene 7067) (UniProt P10827). In words: ATG_THRa1_TRANS: Attagene TRANS-FACTORIAL HepG2 Assay for human Thyroid Receptor alpha (THRa1) (AID 2283014; active = hit-call score of the fitted dose curve at least 0.9, where 1 is the maximum). Put shortly: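 Measured here is mRNA from a GAL4-UAS reporter in transfected HepG2 cells carrying a Gal4-fused receptor, 24 h post-dose. DMSO served as negative control and baseline.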
Sequence of human Thyroid Receptor alpha (THRa1), THRA (gene 7067) (P10827 whole entry, looked up, the tested form may be a part): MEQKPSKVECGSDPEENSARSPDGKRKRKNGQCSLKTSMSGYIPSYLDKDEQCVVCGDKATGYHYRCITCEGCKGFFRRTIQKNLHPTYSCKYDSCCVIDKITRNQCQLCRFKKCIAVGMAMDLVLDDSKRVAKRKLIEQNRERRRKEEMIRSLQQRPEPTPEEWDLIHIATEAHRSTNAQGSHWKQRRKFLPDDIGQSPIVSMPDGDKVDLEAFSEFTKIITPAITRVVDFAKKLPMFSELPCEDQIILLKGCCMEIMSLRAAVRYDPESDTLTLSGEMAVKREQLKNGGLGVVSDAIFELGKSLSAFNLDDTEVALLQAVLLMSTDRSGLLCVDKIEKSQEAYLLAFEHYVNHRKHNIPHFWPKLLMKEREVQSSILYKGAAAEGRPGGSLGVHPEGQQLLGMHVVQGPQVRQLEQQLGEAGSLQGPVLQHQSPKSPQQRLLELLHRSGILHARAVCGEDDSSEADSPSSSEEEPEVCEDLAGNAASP

Read-out in assay [2]: E-selectin (Homo sapiens) (UniProt P16581)
Nature of the assay: BSK_3C_Eselectin: BioMAP Diversity Plus: 3C Assay for Eselectin Biomarker Activity (AID 2283015).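 For outcome: cell surface E-selectin protein quantified by ELISA 24 h after dosing.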 The conditions noted are these: primary human endothelial cells (HUVEC); actives raise or lower the signal. Put shortly: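 Endpoint derived by bidirectional fitting against DMSO vehicle; signal is ELISA-detected E-selectin from primary HUVEC at 24 h post-dosing, with parallel SRB staining (0.1% SRB, 560 nm) flagging cytotoxicity.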

Read-out in assay [3]: Interleukin-1 alpha (IL1a), IL1A (gene 3552)
In words: BSK_BE3C_IL1a: BioMAP Diversity Plus: BE3C Assay for Interleukin-1 alpha (IL1a) Biomarker Activity (AID 2283016). The conditions noted are these: primary human bronchial epithelial cells; actives raise or lower the signal. A digest of the protocol: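 Human primary bronchial epithelial cells, 24 h chemical exposure; IL-1a quantified by ELISA, fitted bidirectionally against DMSO. Cytotoxicity assessed in parallel by SRB total-protein staining at the time of measurement.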

Read-out in assay [4]: Monocyte Chemoattractant Protein-1 (MCP1), CCL2 (gene 6347)
In words: BSK_3C_MCP1: BioMAP Diversity Plus: 3C Assay for Monocyte Chemoattractant Protein-1 (MCP1) Biomarker Activity (AID 2283017). Particulars: primary human endothelial cells (HUVEC); actives raise or lower the signal. Put shortly:
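Using human vascular primary endothelium, researchers measured MCP-1 by ELISA 24 h after treatment, with DMSO serving as negative control for bidirectional fitting.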

Read-out in assay [5]: Monocyte Chemoattractant Protein-1 (MCP1), CCL2 (gene 6347)
In words: BSK_4H_MCP1: BioMAP Diversity Plus: 4H Assay for Monocyte Chemoattractant Protein-1 (MCP1) Biomarker Activity (AID 2283018). The conditions noted are these: primary human endothelial cells (HUVEC); actives raise or lower the signal. A digest of the protocol:
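Human umbilical vein endothelial cells (4H system) exposed to chemicals for 24 h in 96-well format. MCP-1 measured by ELISA; bidirectional fitting against DMSO, with SRB total-protein staining in parallel cultures for cytotoxicity.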

Read-out in assay [6]: Interleukin-8 (IL8), CXCL8 (gene 3576)
Nature of the assay: BSK_3C_IL8: BioMAP Diversity Plus: 3C Assay for Interleukin-8 (IL8) Biomarker Activity (AID 2283020). Particulars: primary human endothelial cells (HUVEC); actives raise or lower the signal. Put shortly: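 Primary human umbilical vein endothelial cells were dosed for 24 h. IL-8 was quantified by ELISA and fitted bidirectionally against DMSO. Cytotoxicity was assessed in parallel cultures by SRB staining at 560 nm.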

In assay [7] the target is human Vitamin D Receptor (VDR), VDR (gene 7421) (UniProt P11473). In words: ATG_VDR_TRANS: Attagene TRANS-FACTORIAL HepG2 Assay for human Vitamin D Receptor (VDR) (AID 2283022; active = hit-call score of the fitted dose curve at least 0.9, where 1 is the maximum). A digest of the protocol: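 Multiplexed TRANS reporter in HepG2; 24 h treatment; reporter mRNA by RT-PCR plus capillary electrophoresis; upregulation scored relative to DMSO.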
Sequence of human Vitamin D Receptor (VDR), VDR (gene 7421) (P11473 whole entry, looked up): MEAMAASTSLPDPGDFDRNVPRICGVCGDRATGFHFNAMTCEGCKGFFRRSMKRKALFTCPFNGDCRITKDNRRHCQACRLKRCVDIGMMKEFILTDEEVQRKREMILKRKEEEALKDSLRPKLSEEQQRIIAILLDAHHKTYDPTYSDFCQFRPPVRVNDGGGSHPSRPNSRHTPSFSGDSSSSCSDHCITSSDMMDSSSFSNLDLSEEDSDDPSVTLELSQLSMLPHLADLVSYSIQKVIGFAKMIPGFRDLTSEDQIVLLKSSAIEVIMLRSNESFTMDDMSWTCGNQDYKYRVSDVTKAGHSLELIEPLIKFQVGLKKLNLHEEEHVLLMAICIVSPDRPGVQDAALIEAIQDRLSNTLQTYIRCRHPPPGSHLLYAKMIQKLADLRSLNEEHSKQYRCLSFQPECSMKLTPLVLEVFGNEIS
Read-out in assay [8]: Human Leukocyte Antigen - DR isotype (HLADR), HLA-DRA (gene 3122)
In words: BSK_3C_HLADR: BioMAP Diversity Plus: 3C Assay for Human Leukocyte Antigen - DR isotype (HLADR) Biomarker Activity (AID 2283019).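 For outcome: ELISA of cell-surface HLA-DR on HUVEC 24 h after dosing.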 Particulars: primary human endothelial cells (HUVEC); actives raise or lower the signal. A digest of the protocol: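 Compound added to primary HUVEC cultures, 24 h incubation, then HLA-DR determined by ELISA; endpoint derived by bidirectional fitting relative to DMSO negative control.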

Read-out in assay [9]: Monokine induced gamma interferon (MIG), CXCL9 (gene 4283)
In words: BSK_3C_MIG: BioMAP Diversity Plus: 3C Assay for Monokine induced gamma interferon (MIG) Biomarker Activity (AID 2283021). The conditions noted are these: primary human endothelial cells (HUVEC); actives raise or lower the signal. A digest of the protocol:
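HUVEC primary endothelial cultures dosed with chemical; MIG quantified by ELISA at 24 h. Data fitted bidirectionally against DMSO control, with parallel SRB total-protein staining for cytotoxicity.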

Records with an inconclusive call do not appear. The source made the active and inactive calls. Rule for the calls, unless noted: active = hit-call score of the fitted dose curve at least 0.9, where 1 is the maximum; inactive = score below 0.9.

Sequence of E-selectin (Homo sapiens) (P16581 whole entry, looked up): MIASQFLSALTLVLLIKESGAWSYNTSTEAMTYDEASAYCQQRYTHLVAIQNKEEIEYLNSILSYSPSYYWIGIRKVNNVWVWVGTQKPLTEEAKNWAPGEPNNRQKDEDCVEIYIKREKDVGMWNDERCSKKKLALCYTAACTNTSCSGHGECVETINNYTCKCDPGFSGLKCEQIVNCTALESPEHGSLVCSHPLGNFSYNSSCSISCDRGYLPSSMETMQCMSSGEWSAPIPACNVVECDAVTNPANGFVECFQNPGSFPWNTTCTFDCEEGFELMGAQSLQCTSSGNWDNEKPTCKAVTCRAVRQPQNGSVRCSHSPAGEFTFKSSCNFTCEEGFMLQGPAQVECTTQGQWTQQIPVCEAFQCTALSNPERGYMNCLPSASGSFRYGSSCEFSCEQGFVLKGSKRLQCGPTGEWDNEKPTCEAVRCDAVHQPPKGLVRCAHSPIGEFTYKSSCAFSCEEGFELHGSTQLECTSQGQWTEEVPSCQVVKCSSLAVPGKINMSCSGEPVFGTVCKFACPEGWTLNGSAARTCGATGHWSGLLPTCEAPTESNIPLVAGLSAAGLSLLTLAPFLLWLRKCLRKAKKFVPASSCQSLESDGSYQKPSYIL

As usually defined, the AC50 is the concentration giving half of the maximal activity seen. For `COc1cc(C(C)C)c2c(c1)S(=O)(=O)N(COc1cc(=O)n3cccc(OCCN4CCCCC4)c3n1)C2=O`, the compound was called inactive in assay [1], in assay [4], in [5], in [6] and in assay [7]. Besides, the AC50 in assay [2] is 6.54 µM (active); in assay [3], 8.48 µM (active).
In the case of `NC(=O)N(O)[C@@H]1COc2cc(OCc3ccccc3)ccc21`, the result in assay [2], in assay [3], in assay [4], in assay [8], in assay [6] and in assay [9] was inactive. Also, the call in [7] was inactive.
Turning to `Cc1nccn1-c1ccc(Sc2cccc(C3(C(N)=O)CCOCC3)c2)cc1`, the call in assay [1], in assay [2] and in assay [4] was inactive. The AC50 was 10.8 µM (active) in assay [3], 4.95 µM (active) in assay [5], 11 µM (active) in assay [6] and 38 µM (active) in [7].
As to `O=C(O)c1ccc2c(c1)nc(C(=O)NC1CCN(C3CC3)CC1)n2Cc1cc(-c2ccc(Cl)s2)on1`, the outcome in assay [2], in assay [3], in assay [4], in [6] and in [9] was inactive. Also, the AC50 in assay [8] was 1.6 µM (active).
Take `O=S(=O)(O)CCC(F)(F)C(F)(F)C(F)(F)C(F)(F)C(F)(F)C(F)(F)F`: the compound was classed as inactive in assay [1], in [2], in assay [3], in assay [4], in assay [6] and in assay [7].
As to `OCCNCCO`, the outcome in [2], in assay [3], in assay [4] and in assay [6] was inactive.
Regarding `NC(=O)NN=Cc1ccc([N+](=O)[O-])o1`, the result in assay [2], in assay [3], in assay [4], in [5], in assay [8] and in [6] was inactive. Besides, the outcome in assay [7] was inactive.
Turning to `NC(=O)N1c2ccccc2C=Cc2ccccc21`, the compound was called inactive in assay [1], in assay [2], in [3], in assay [4], in assay [8] and in assay [6].
Turning to `COCc1nnc(-c2ccc[n+]([O-])c2)n1-c1c(Cl)c(Cl)cc2[nH]c(=O)c(=O)[nH]c12`, the outcome in assay [2], in [3], in assay [4] and in assay [6] was inactive.
Turning to `CCOC(N)=O`, the outcome in assay [2], in assay [3], in assay [4], in assay [5], in assay [6] and in assay [9] was inactive.
Take `CC(C)CCCCCCOC(=O)C1CCCCC1C(=O)OCCCCCCC(C)C` (stereo not given): the outcome in assay [1], in assay [2], in [3], in [4], in [6] and in [9] was inactive. In addition, the outcome in [7] was inactive.
For the compound `CC(C)CC(C)O` (stereo not given), the outcome in [2], in assay [3], in assay [4], in [8] and in [6] was inactive.
For `CC(=O)c1ccccc1`, the result in assay [1], in assay [2], in assay [3], in assay [4], in assay [6] and in assay [9] was inactive.
As to `CCCCC(CC)C(=O)OCCOCCOCCOC(=O)C(CC)CCCC` (stereo not given), the result in assay [2], in assay [3], in [4] and in [6] was inactive.
On to `c1ccc2cc3ccccc3cc2c1`, for which the call in [1], in [2], in assay [3], in [4], in assay [6] and in [7] was inactive.
Take `FC(F)C(F)(F)COCC1CO1` (stereo not given): the outcome in assay [2], in assay [3], in [4], in assay [5], in assay [8] and in assay [6] was inactive. Also, the call in assay [7] was inactive.
In the case of `C=CN1CCCC1=O`, the outcome in assay [2], in assay [3], in [4], in assay [8], in assay [6] and in [9] was inactive.
As for `Cn1c(=O)c2[nH]cnc2n(C)c1=O`, the outcome in assay [2], in [3], in assay [4] and in assay [6] was inactive.
In the case of `CCCCCCOC(=O)CC(CC(=O)OCCCCCC)(OC(=O)CCC)C(=O)OCCCCCC`, the result in assay [2], in [3], in assay [4], in [8], in [6] and in assay [9] was inactive. The compound was called inactive in assay [7].
Turning to `OC(CCl)CCl`, the outcome in [2], in [3], in assay [4], in [5], in [8] and in assay [6] was inactive. The result in assay [9] and in assay [7] was inactive.
